This is an account of results in PubChem BioAssay (NCI).

The panel holds about 83,000 compounds, 20% with a hit somewhere; the sample as a whole holds those more often.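 Testing used 96-well plates and a 48-hour single-concentration exposure. Example: -40 means 40% of the starting cells died.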 A number with no mark means an inactive call. Active and inactive are the calls of the source. The calls were made as follows: active = growth percent below 10; inactive = the rest.

Holding throughout (experiment): NCI-60 one-dose screen, 48 h (100 = growth as untreated, 0 = no growth, -100 = all killed)
Conditions in all cases: 10 µM unless noted

The subject of assay [1] is HCT-15 colon.
Assay [2] concerns HT29 colon.
The subject of assay [3] is SNB-75 CNS.
Assay [4] deals with SNB-19 CNS.
The test system of assay [5] is U251 CNS.
Assay [6] concerns PC-3 prostate.
For assay [7], the system named is SK-MEL-5 melanoma.
Assay [8] relates to UACC-62 melanoma.
Assay [9] relates to LOX IMVI melanoma.
Assay [10] has as its system SK-MEL-28 melanoma.

Regarding `O=C(Nc1ccc(C(=O)/C=C/c2ccc(N3CCOCC3)cc2)cc1)Nc1ccc([N+](=O)[O-])cc1`, the growth in [1] was 92.9%; in [2] it was 88.6%; in assay [3] it was 94.7%; in [4], 98.4%; in assay [5], 85.7%; in assay [6], 85.5%. The growth in assay [7] is 95.1%; in [8], 79.6%; in assay [9], 107%; in [10], 109%.

`O=C1NC(=O)c2cc([N+](=O)[O-])cc3cccc1c23`: the growth in [1] was 95.2%; in assay [2], 102%; in assay [3], 90.2%; in assay [4], 100%; in assay [5], 82.3%; in [6] it was 78.8%. Also, the growth was 101% in assay [7], 87% in assay [8], 81.5% in assay [9] and 108% in [10].

With `CCn1cc(-c2ccnc(NCCNS(=O)(=O)c3cccc4ccccc34)c2)c(-c2cccc(O)c2)n1`, the growth in assay [1] is 96.7%; in assay [2] it was 92.9%; in assay [3] it was 107%; in [4] it was 106%; in assay [5] it was 53%; in assay [6], 83.2%. For the same compound, the growth in [7] is 95.8%; in assay [8], 97.2%; in [9], 111%; in assay [10], 107%.

On to `C=C(C)[C@@H]1CC[C@]2(C(=O)OC)CC[C@]3(C)[C@H](CC[C@@H]4[C@@]5(C)CC/C(=N\OCCC(=NCCC#N)NOCCC#N)C(C)(C)[C@@H]5CC[C@]43C)[C@@H]12`, for which the growth in [1] is 34.3% [100 µM]; in assay [2], 3.88% [100 µM] (active); in [3] it was 18.4% [100 µM]; in [4], 28.9% [100 µM]; in assay [5], -39.7% [100 µM] (active); in [6] it was 4.49% [100 µM] (active). Also, the growth in assay [7] is -84.7% [100 µM] (active); in assay [8], -25.8% [100 µM] (active); in assay [9], 14.6% [100 µM]; in [10], 29.2% [100 µM].

On to `CCCCCC1CCCCN1C(=O)OCCCC` (stereo not given), for which the growth in assay [1] was 101%; in assay [2], 103%; in assay [3], 81.4%; in [4] it was 105%; in [5], 104%; in assay [6], 111%. The growth in assay [7] was 99.4%; in assay [8], 76.4%; in assay [9], 94.7%; in assay [10], 116%.

For `O=C(CCNCc1ccccc1)c1ccccc1`, the growth in assay [1] is 106%; in [2] it was 106%; in assay [3] it was 109%; in [4], 114%; in [5], 101%; in assay [6], 106%. Besides, the growth in assay [7] is 99%; in assay [8], 97.5%; in assay [9] it was 105%; in assay [10], 113%.

As to `CN(Cc1cccc(C(F)(F)F)c1)C(=O)[C@@H](CC(=O)N1CCC(N2CCCCC2)CC1)N1C(=O)[C@@H](N2C(=O)OC[C@@H]2c2ccccc2)[C@H]1/C=C/c1ccccc1`, the growth in [1] was 94.1%; in assay [2], 86.6%; in assay [3], 81.3%; in [4], 81%; in assay [5] it was 67.1%; in assay [6], 67.1%. Besides, the growth was 34.5% in [7], 96.2% in assay [8], 69.2% in assay [9] and 93.3% in assay [10].

For `[2H]C1([2H])CCN(C(=O)C2CC2)c2cc(NS(=O)(=O)c3ccc(-c4cccc(C(N)=O)c4)cc3)ccc21`, the growth in assay [1] was 90.7%; in assay [2] it was 13.6%; in assay [3] it was 11.3%; in [4], 41.2%; in assay [5], 29.8%; in [6] it was 34.2%. Also, the growth in [7] is 15.4%; in assay [8], 21.4%; in assay [9] it was 39.2%; in assay [10], 43.9%.

On to `Cn1cc(-c2nnc(-c3cn(C)c4ncccc34)o2)c2ccccc21`, for which the growth in [1] was 17.9%; in [2] it was 12.1%; in assay [3], -18.3% (active); in [4] it was 42.3%; in assay [5], 30.1%; in [6] it was 39.8%. The growth was 0.903% (active) in [7], 27.7% in assay [8], 48.6% in assay [9] and 55.9% in assay [10].

Regarding `CC1(C)CC[C@]2(C(=O)O)CC[C@]3(C)C(=CC[C@@H]4[C@@]5(C)C/C(=C/c6cccnc6)[C@H](O)C(C)(C)[C@@H]5CC[C@]43C)[C@@H]2C1`, the growth is -5.12% [100 µM] (active) in assay [1]; -79.4% [100 µM] (active) in assay [2]; 19.5% [100 µM] in assay [3]; 16.6% [100 µM] in [4]; -8.69% [100 µM] (active) in assay [5]; 4.87% [100 µM] (active) in assay [6]. The growth in assay [7] was -77.1% [100 µM] (active); in assay [8], -56% [100 µM] (active); in [9], -87.1% [100 µM] (active); in assay [10], -35.3% [100 µM] (active).

Take `CSc1nc(N)c(N=Nc2ccc(S(=O)(=O)Nc3nnc(C)s3)cc2)c(=O)[nH]1`: the growth was 109% in [1]; 104% in assay [2]; 107% in assay [3]; 103% in [4]; 119% in assay [5]; 97.5% in assay [6]. In addition, the growth was 104% in assay [7], 94.3% in assay [8], 118% in assay [9] and 108% in assay [10].

Take `Cc1ccc(-c2cc(-c3ccc(C)cc3)nc(NCCNc3ccnc4cc(Cl)ccc34)n2)cc1`: the growth in [1] is -84.9% (active); in [2] it was -36% (active); in assay [3], -30.2% (active); in assay [4] it was 16.8%; in assay [5], -84.4% (active); in [6], -22.8% (active). Also, the growth in [7] is -93.1% (active); in assay [8] it was -79.9% (active); in assay [9], -92.3% (active); in assay [10] it was -83.6% (active).

Consider `CCC(Br)(CC)C(=O)c1ccc(OCC(=O)O)c(Cl)c1Cl`, for which the growth in assay [1] is 103%; in assay [2], 110%; in assay [3], 92.7%; in [4], 104%; in assay [5] it was 106%; in assay [6], 108%. Moreover, the growth was 97.7% in assay [7], 87.4% in assay [8], 96.9% in assay [9] and 111% in assay [10].
